Our source for the AC50 and outcome values is PubChem BioAssay (EPA / NIEHS).

A short description of assay [1]: CCTE_Deisenroth_AIME_384WELL_CTox_Active: Cytotoxicity Assessment (CTOX) in CCTE's 384-well Estrogen Receptor Transactivation Assay with AIME metabolic competence (metabolism positive), Deisenroth Lab (AID 2284037; active = hit-call score of the fitted dose curve at least 0.9, where 1 is the maximum;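 also: chemicals first conditioned 2 h by alginate-bound induced rat liver S9 before cells; activity means signal loss indicating cell death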). The essentials:
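Cytotoxicity in VM7Luc4E2 breast cells, 24 hour, measured as protease-substrate fluorescence loss, after 2-hour metabolic conditioning with induced rat hepatic S9 in alginate microspheres. Concentrations 0.002 - 200 uM, 10 points, bidirectional fitting.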

The nature of assay [2]: CCTE_Deisenroth_AIME_384WELL_CTox_Inactive: Cytotoxicity Assessment (CTOX) in CCTE's 384-well Estrogen Receptor Transactivation Assay without AIME metabolic competence (metabolism negative), Deisenroth Lab (AID 2284039; active = hit-call score of the fitted dose curve at least 0.9, where 1 is the maximum;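 also: cell viability via live-cell protease substrate cleaved to fluorescent probe; cells exposed 24 h to medium preincubated 2 h with alginate-water beads without S9; loss of fluorescence signal means loss of viability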). A digest of the protocol:
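VM7Luc4E2 human breast cells received conditioned medium from a 2 h incubation of chemical with alginate-water microspheres (no S9), then were exposed 24 h. Viability was read as protease-substrate cleavage to a fluorescent probe; loss of signal was fitted bidirectionally over 0.002–200 uM.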

The target of assay [3] is Estrogen receptor (Homo sapiens) (UniProt P03372). The assay can be described thus: CCTE_Deisenroth_AIME_384WELL_LUC_Shift: CCTE's 384-well Estrogen Receptor Transactivation Assay with AIME metabolic competence data shift (ERTA luciferase; difference in metabolism positive and negative), Deisenroth Lab (AID 2284041).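 Also: shift is response with S9 minus without S9 so positive means metabolism raised ER signal.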 A digest of the protocol: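 Test chemicals (0.002–200 uM, 10-point) were pre-incubated 2 h with alginate microspheres containing phenobarbital/beta-naphthoflavone-induced male Sprague Dawley rat liver S9 or water, then medium was transferred to VM7Luc4E2 cells for 24 h luciferase readout; shift = S9-positive minus S9-negative normalized response.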

Assay [4] in a line: CCTE_Shafer_MEA_acute_interburst_interval_mean: CCTE's Neural Acute Assay for Mean Interburst Interval, Shafer Lab (AID 2284016).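 Also: percent change of mean interburst interval versus each well's own pre-dose baseline; curves fitted for decrease in interburst interval relative to DMSO.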 A digest of the protocol: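 Primary rat cortical neurons on 16-electrode MEA wells were recorded 40 min at baseline on DIV 13 or 15, then 40 min after compound (0.03-40 uM), at 37 C. Value is percent change in mean interburst interval per well, DMSO as negative control.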

Assay [5] can be described thus: CCTE_Shafer_MEA_acute_burst_percentage_std: CCTE's Neural Acute Assay for Standard Deviation of Burst Percentage, Shafer Lab (AID 2284018).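 Also: fitted in the negative direction so actives lower burst percentage SD.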 A digest of the protocol:
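Value is percent change from baseline in the across-electrode SD of spikes-in-bursts percentage, wells with >/= 10 active electrodes. Acute 40-min exposure to 0.03-40 uM on DIV 13 or 15 rat cortical cultures, recorded at 37 C after 40-min baseline.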

A short description of assay [6]: CCTE_Shafer_MEA_acute_per_network_burst_spike_number_mean: CCTE's Neural Acute Assay for Average Number of Spikes in a Network Burst, Shafer Lab (AID 2284019).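 As to AC50: curve fitted for loss of signal so actives reduce spikes per network burst.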 A digest of the protocol:
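Percent change from baseline in mean spikes per network burst, spikes detected at 8x rms noise. Each compound at 0.03-40 uM in at least three wells of rat cortical cultures, recorded 40 min before and 40 min during exposure.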

Assay [7] in a line: CCTE_Shafer_MEA_acute_per_network_burst_spike_number_std: CCTE's Neural Acute Assay for Standard Deviation of Number of Spikes in a Network Burst, Shafer Lab (AID 2284020).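 Also: fitted for decrease in spike-number SD versus DMSO so actives lower it.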 The essentials:
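Endpoint: percent change from 40 min baseline in standard deviation of spikes per network burst, after 40 min compound exposure (0.03-40 uM, 37 C). Cortical rat neurons on MEA at DIV 13 or 15; spikes detected at 8x rms noise, 300-5000 Hz band-pass.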

The nature of assay [8]: CCTE_Shafer_MEA_acute_network_burst_percentage: CCTE's Neural Acute Assay for Percentage of Network Bursts, Shafer Lab (AID 2284022).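 Also: curves fitted for loss so actives lower network burst percentage.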 A digest of the protocol: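 Network burst percentage (spikes in network bursts divided by total spikes) recorded at 37 C over 40 min baseline and 40 min after compound, 0.03-40 uM, in rat cortical cultures at DIV 13 or 15. Analysed as percent change from baseline versus DMSO.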

Assay [9] can be described thus: CCTE_Shafer_MEA_acute_cross_correlation_area: CCTE's Neural Acute Assay for Area of Cross Correlation, Shafer Lab (AID 2284024).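 Also: area under pooled inter-electrode spike cross-correlation near zero lag as percent change from own baseline; curves fitted for loss of cross-correlation area so actives lower synchrony.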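 As to outcome: rat primary cortical neuron networks on 48-well MEA at DIV 13 or 15 with 40 min exposure.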 A digest of the protocol:
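Percent change in well-wide cross-correlation area (window around zero lag) between 40 min baseline and 40 min post-compound recordings, 37 C; rat cortical cultures on MEA at DIV 13 or 15, dosed 0.03-40 uM, wells needing >/= 10 active electrodes.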

The nature of assay [10]: CCTE_Shafer_MEA_acute_synchrony_index: CCTE's Neural Acute Assay for Synchrony, Shafer Lab (AID 2284027).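 Also: network synchrony index of spontaneous spiking in primary rat cortical neurons on MEAs; fitted for loss of signal so actives lower synchrony relative to DMSO.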 The essentials: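 Acute exposure of rat primary cortical neurons (DIV 13 or 15) at 0.03-40 uM. Synchrony index, 40 min before vs after, as % change relative to DMSO control.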
Assay [11] can be described thus: CCTE_Shafer_MEA_dev_per_burst_spike_percent: CCTE's Neural Network Formation Assay for Percent of Spikes in a Burst, Shafer Lab (AID 2284032).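 As to AC50: fitted as a decrease in burst spike percentage below DMSO baseline.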 A digest of the protocol:
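Value is trapezoidal AUC over recordings on days 5, 7, 9 and 12 of the well-mean fraction of spikes falling in single-electrode bursts; rat cortical cultures exposed continuously from plating, treatment renewed DIV 5 and 9, fitted downward against DMSO.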

The nature of assay [12]: CCTE_Shafer_MEA_dev_burst_rate: CCTE's Neural Network Formation Assay for Burst Rate, Shafer Lab (AID 2284042).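 As to AC50: potency for loss of burst rate below DMSO control.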 A digest of the protocol:
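Rat primary cortical cultures on PEI/laminin MEA; compound from plating, re-dosed at DIV 5, 9 media change. Single-electrode bursts/recording length, well mean of active electrodes; AUC over DIV 5–12 recordings; loss-of-signal vs DMSO.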

Assay [13] can be described thus: CCTE_Shafer_MEA_dev_bursting_electrodes_number: CCTE's Neural Network Formation Assay for Number of Bursting Electrodes, Shafer Lab (AID 2284043; active = hit-call score of the fitted dose curve at least 0.9, where 1 is the maximum;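 as to AC50: potency is for loss of bursting electrodes relative to DMSO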). The essentials:
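Number of electrodes reaching ≥1 burst every 2 min was recorded at DIV 5, 7, 9 and 12 and collapsed as trapezoidal area under the curve. Cultures were rat cortical neurons on MEA plates, dosed continuously from plating with medium and treatment refreshed on DIV 5 and 9.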

A short description of assay [14]: CCTE_Shafer_MEA_dev_per_burst_interspike_interval: CCTE's Neural Network Formation Assay for Burst Interspike Interval, Shafer Lab (AID 2284044).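 As to AC50: potency for a decrease of within-burst interspike interval below DMSO level.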 The essentials: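 Mean interspike interval within single-electrode bursts, averaged over bursting electrodes, from rat cortical cultures on MEA plates recorded on days 5, 7, 9 and 12. Continuous compound exposure from plating; trapezoidal AUC fitted downward relative to DMSO.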

Assay [15] in a line: CCTE_Shafer_MEA_dev_burst_duration_mean: CCTE's Neural Network Formation Assay for Mean Burst Duration, Shafer Lab (AID 2284045).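 As to AC50: curve fitted for loss meaning shorter burst duration than DMSO.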 The essentials: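 Mean single-electrode burst duration (first to last spike), averaged over bursting electrodes per well, then integrated as area-under-curve across recordings at days 5, 7, 9 and 12. Rat cortical cultures on MEAs, compound present from plating, refreshed at feeds.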

Assay [16] is described as follows: CCTE_Shafer_MEA_dev_interburst_interval_mean: CCTE's Neural Network Formation Assay for Mean Interburst Interval, Shafer Lab (AID 2284046).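 Also: well-mean interburst interval of bursting electrodes as AUC over four recording days; curve fitted for decrease in interburst interval relative to DMSO.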 A digest of the protocol:
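Rat cortical neurons, 1.5 x 10^5 cells/well, 48-well MEA; compound from day 0 through DIV 12, media and treatment renewed DIV 5/9. Recordings DIV 5, 7, 9, 12; well-mean interburst interval → trapezoidal AUC, loss direction vs DMSO.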

Assay [17] in a line: CCTE_Shafer_MEA_dev_inter_network_spike_interval_mean: CCTE's Neural Network Formation Assay for Mean Inter-network Spike Interval, Shafer Lab (AID 2284047). The essentials:
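Primary rat cortical neurons on PEI-coated 48-well MEAs (16 electrodes/well) were exposed from plating day 0 to DIV 12, with dosing renewed at DIV 5 and 9. Recordings at DIV 5, 7, 9, 12 were collapsed by trapezoidal AUC, loss-of-signal fit vs DMSO.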

Assay [18] in a line: CCTE_Shafer_MEA_dev_network_spike_number: CCTE's Neural Network Formation Assay for Number of Network Spikes, Shafer Lab (AID 2284048).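 Also: synchronized bursts across electrodes counted on days 5 7 9 12 and integrated as AUC.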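 As to AC50: fit as a loss of signal meaning fewer network spikes than DMSO.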 A digest of the protocol:
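Number of network spikes (coordinated firing across electrodes) recorded on days 5, 7, 9 and 12 and summarised as area under the curve. Rat cortical cultures on MEA, continuous compound exposure with full medium/treatment exchange at DIV 5 and 9.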

The nature of assay [19]: CCTE_Shafer_MEA_dev_network_spike_peak: CCTE's Neural Network Formation Assay for Mean Number of Electrodes in Network Spike, Shafer Lab (AID 2284049).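 As to AC50: fitted for loss of signal meaning fewer electrodes in network spikes than DMSO.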 A digest of the protocol: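 Rat cortical primary culture, 1.5 x 10^5 cells/well, 48-well MEA (16 electrodes/well). Dosing day 0 through DIV 12, full media/compound exchange DIV 5, 9. AxIS adaptive spike detection; AUC over days 5/7/9/12; loss-of-signal vs DMSO.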

Assay [20] addresses Estrogen receptor (Homo sapiens) (UniProt P03372). Put plainly: CCTE_Deisenroth_AIME_384WELL_LUC_Active: CCTE's 384-well Estrogen Receptor Transactivation Assay with AIME metabolic competence (ERTA luciferase; metabolism positive), Deisenroth Lab (AID 2284030; active = hit-call score of the fitted dose curve at least 0.9, where 1 is the maximum). A digest of the protocol:
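VM7Luc4E2 breast cells were given, for 24 hours, medium pre-incubated for 2 hours with parent chemical (0.002-200 uM, 10 concentrations) and alginate-encapsulated phenobarbital/beta-naphthoflavone-induced rat hepatic S9. Luciferase gain of signal was fitted against 17beta-estradiol; n=4 or more.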

“And” between values parts separate entries of the source, which are not always exact repeats. Identical values can stand only once. Inconclusive results are not listed. Some compounds were tested as several samples or in several runs, with calls that do not always agree. The source made the active and inactive calls. The calls were made as follows, unless noted: active = hit-call score of the fitted dose curve at least 0.9, where 1 is the maximum; inactive = score below 0.9.

In general, AC50 refers to the midpoint of the concentration-response curve, whichever way the signal moves.

Sequence of Estrogen receptor (Homo sapiens) (P03372 whole entry, looked up): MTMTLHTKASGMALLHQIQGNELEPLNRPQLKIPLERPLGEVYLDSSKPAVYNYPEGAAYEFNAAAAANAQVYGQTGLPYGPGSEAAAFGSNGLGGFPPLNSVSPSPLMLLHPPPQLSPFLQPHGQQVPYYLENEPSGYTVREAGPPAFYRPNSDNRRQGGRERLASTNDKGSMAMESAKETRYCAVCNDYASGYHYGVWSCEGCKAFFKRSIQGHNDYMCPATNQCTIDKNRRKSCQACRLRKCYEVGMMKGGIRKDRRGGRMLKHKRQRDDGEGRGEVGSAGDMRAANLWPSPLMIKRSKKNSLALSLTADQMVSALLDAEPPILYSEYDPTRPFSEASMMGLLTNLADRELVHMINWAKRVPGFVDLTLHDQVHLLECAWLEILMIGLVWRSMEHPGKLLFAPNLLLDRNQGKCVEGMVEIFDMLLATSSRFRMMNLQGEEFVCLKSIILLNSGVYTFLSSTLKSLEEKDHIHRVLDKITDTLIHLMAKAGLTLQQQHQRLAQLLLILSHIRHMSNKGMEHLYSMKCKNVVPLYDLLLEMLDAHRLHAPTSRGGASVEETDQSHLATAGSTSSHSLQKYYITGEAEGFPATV

Consider `CC(C)(C)C(O)/C(=C\c1ccc(Cl)cc1Cl)n1cncn1` (configuration not stated), for which the results for the AC50 in [1] and in [2] were 148 µM (active) and 144 µM (active), respectively. In [3], the result was inactive.

Take `CNC(=O)CSP(=S)(OC)OC`: the compound was called inactive in assay [4], in assay [5], in assay [6], in [7], in assay [8] and in assay [9]. Also, the outcome in [10], in [12], in [14], in assay [15], in assay [16] and in assay [17] was inactive. Further, the outcome in [18] was inactive. In addition, the AC50 in assay [11] was 63.8 µM (active) and 27.9 µM (active); in [12] it was 78.2 µM (active); in assay [13], 66.4 µM (active) and 21.9 µM (active); in [19] it was 50 µM (active) and 15 µM (active).

As to `CCOC1Oc2ccc(OS(C)(=O)=O)cc2C1(C)C` (configuration not stated), the AC50 in [1] and in assay [2] was 100 µM (active) each time. For the same compound, the result in assay [3] was inactive.

As for `COP(=S)(OC)Oc1ccc([N+](=O)[O-])cc1`, the outcome in assay [11], in [12], in assay [14], in [15], in assay [16] and in assay [17] was inactive. For the same compound, the call in assay [18] was inactive. The AC50 in [13] is 15 µM (active); in assay [19], 23.4 µM (active).

With `CC[C@H](C)[C@H]1O[C@]2(C=C[C@@H]1C)C[C@@H]1C[C@@H](C/C=C(\C)[C@@H](O[C@H]3C[C@H](OC)[C@@H](O[C@H]4C[C@H](OC)[C@@H](O)[C@H](C)O4)[C@H](C)O3)[C@@H](C)/C=C/C=C3\CO[C@@H]4[C@H](O)C(C)=C[C@@H](C(=O)O1)[C@]34O)O2` (tested in a mixture with another compound), the call in assay [4], in assay [8] and in assay [17] was inactive. For the same compound, the AC50 was 0.0752 µM (active) in assay [5]; 0.0134 µM (active) in assay [6]; 0.00528 µM (active) in assay [7]; 0.00277 µM (active) in [9]; 0.165 µM (active) in assay [10]; 9.62 nM (active) and 1.82 nM (active) in assay [11]. Also, the AC50 is 1.57 nM (active) and 0.778 nM (active) in assay [12]; 3.82 nM (active) and 1.05 nM (active) in [13]; 1.37 nM (active) and 2.71 nM (active) in assay [14]; 1.34 nM (active) and 0.41 nM (active) in assay [15]; 12.2 nM (active) and 2.7 nM (active) in [16]; 27.5 nM (active) and 2.25 nM (active) in assay [18]. For the same compound, in assay [19], the AC50 is 16.4 nM (active) and 2.37 nM (active).

Consider `N#CN`, for which the compound was called inactive in assay [4], in [5], in assay [6], in assay [7], in assay [8] and in assay [9]. Further, in assay [10], the result was inactive.

Turning to `Clc1ccccc1-c1nnc(-c2ccccc2Cl)nn1`, the compound was classed as inactive in assay [4], in [5], in [6], in assay [7], in assay [8] and in [9]. For the same compound, the compound was called inactive in assay [10], in [20], in assay [1], in [2] and in assay [3].

For `N#Cc1c(Cl)c(Cl)c(Cl)c(C#N)c1Cl`, the result in assay [4], in assay [5], in [6], in assay [7], in [9] and in assay [10] was inactive. For the same compound, the AC50 in [8] was 7.17 µM (active).

Regarding `CCC(C)(C)C(=O)OC1=C(c2ccc(Cl)cc2Cl)C(=O)OC12CCCCC2`, the compound was called inactive in assay [4], in [5], in [6], in assay [7], in assay [8] and in assay [9]. Further, the compound was called inactive in assay [10], in [11], in assay [12], in assay [13], in assay [14] and in assay [15]. The outcome in assay [16], in assay [17], in assay [18] and in [19] was inactive. In addition, the values for the AC50 in assay [6], in assay [9] and in [10] were 20 µM (active), 20 µM (active) and 5.2 µM (active), respectively.
